# Assay outcomes deposited in PubChem BioAssay by National Center for Advancing Translational Sciences (NCATS).
# hNpr1 antagonist – blocks ANP-stimulated signaling of human Npr1 receptor | P16066 | HEK293 hNpr1 GloSensor cGMP, ANP-stimulated luminescence | Potency, µM (highest dose often 46.3 µM), inactives show top-dose activity change, negative = inhibition, actives largely listed as inhibitors | 76,000 tested, 1.6% active | AID 1347048; further: on the % scale 0 is the no-effect control and ±100 the full control effect; nearly all actives have a fitted effect of over 60% in size
#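 Compound pre-incubated 30 min at room temperature on GloSensor-loaded HEK293 cells stably carrying hNpr1 and the pGS-40F cGMP biosensor. Stimulation uses hNppA at 0.1 nM final; luminescence is taken at baseline and 20 min post-agonist.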
# Luciferase inh – blocks purified firefly luciferase enzyme activity; purified P. pyralis luciferase, luminescence, biochemical; Potency, µM (highest dose often 115 µM), actives largely listed as inhibitors; 76,000 tested, 2.5% active; AID 1347043; active means well fitted curve in the direction sought with a large enough effect; inconclusive means small, poorly fitted or top-dose-only effect, or another doubt; inactive means no such curve, though single readings can be large; an effect the other way counts as inactive or inconclusive; further: on the % scale 0 is the no-effect control and ±100 the full control effect; nearly all actives have a fitted effect of over 65% in size
#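 Inhibitors were tested against purified firefly luciferase in a biochemical, low-substrate format (both substrates at 10uM) and luminescence measured with a CCD imager.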
# 3T3 cytotox – cytotoxic compounds in NIH 3T3 cells; NIH 3T3 viability, CellTiter-Glo ATP luminescence, 48-72 h; Potency, µM (top dose mostly 96.7 µM), for the others: at the top dose activity change, negative = cytotoxicity, actives largely listed as inhibitors; 94,000 tested, 4.3% active; active means well fitted curve in the direction sought with a large enough effect; inconclusive means small, poorly fitted or top-dose-only effect, or another doubt; inactive means no such curve, though single readings can be large; an effect the other way counts as inactive or inconclusive; further: on the % scale 0 is the no-effect control and ±100 the full control effect; nearly all actives have a fitted effect of over 55% in size
#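 NIH 3T3 cells at 400 cells/well received 23 nL of compound by pintool and were incubated 48 or 72 h at 37 °C. Viability was read as ATP-coupled CellTiter-Glo luminescence.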
# HEK293 tox – kills HEK 293 cells | HEK 293 viability, ATP luminescence (CellTiter-Glo), 48-72 h | Potency, µM (top dose mostly 115 µM), for inactives: at the top dose activity change, negative = cytotoxicity, most hits filed as inhibitors | 94,000 tested, 6.6% active; active means well fitted curve in the direction sought with a large enough effect; inconclusive means small, poorly fitted or top-dose-only effect, or another doubt; inactive means no such curve, though single readings can be large; an effect the other way counts as inactive or inconclusive; further: on the % scale 0 is the no-effect control and ±100 the full control effect; nearly all actives have a fitted effect of over 60% in size
#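 HEK 293 cells seeded at 250 cells/well were exposed to compound for 48 or 72 hr at 37 degree Celsius. Viability taken as ATP content by CellTiter-Glo luminescence.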
# Npr1 antag conf – hNpr1 antagonism, confirmation assay; Potency, µM (titrated, usually from 57.6 µM), for the others: top-dose activity change, negative = inhibition, actives largely listed as inhibitors; shares compounds with hNpr1 antagonist; HEK293 hNpr1 cGMP GloSensor luminescence, ANP-stimulated; 1,400 tested, 76% active; further: nearly all actives have a fitted effect of over 70% in size
# Npr2 selectivity – hNpr2 antagonism, selectivity versus Npr1 | 1,400 tested, 67% active | Potency, µM (titrated, usually from 57.6 µM), for inactives: at the highest dose activity change, negative = inhibition, most hits filed as inhibitors | shares compounds with hNpr1 antagonist | HEK293 hNpr2 GloSensor cGMP luminescence, CNP-stimulated | AID 1347046; further: nearly all actives have a fitted effect of over 70% in size
# FLuc inh counter – FLuc enzyme inhibition, Npr1 counter-screen. shares compounds with hNpr1 antagonist. purified FLuc enzyme, luminescence, Km substrate. Potency, µM (series often up to 57.6 µM), for the others: top-dose activity change, negative = inhibition, actives largely listed as inhibitors. 1,400 tested, 0.7% active; active means well fitted curve in the direction sought with a large enough effect; inconclusive means small, poorly fitted or top-dose-only effect, or another doubt; inactive means no such curve, though single readings can be large; an effect the other way counts as inactive or inconclusive; further: 0% is about no effect
# GloSensor ctrl – counter-screen for Npr1 antagonists: GloSensor control cell line; shares compounds with hNpr1 antagonist; 1,400 tested, 69% active; Potency, µM (doses to about 57.6 µM), inactives show top-dose activity change, negative = inhibition, actives largely listed as inhibitors; HEK293 GloSensor cGMP, SNP-stimulated, luminescence; further: on the % scale 0 is the no-effect control and ±100 the full control effect; nearly all actives have a fitted effect of over 70% in size
# An asterisk follows results filed as active; i = inactive; ? = inconclusive; . = no result given; [ ] = dose if it differs, or a comment. Hits are enriched below; roughly 11% of the tested compounds scored in any of these assays. Unless noted, the call rests on the fitted dose curve. Potency means the concentration at half of the fitted maximal effect.
SMILES,hNpr1 antagonist,Luciferase inh,3T3 cytotox,HEK293 tox,Npr1 antag conf,Npr2 selectivity,FLuc inh counter,GloSensor ctrl
COc1cccc(-c2ccc(CN3C4CCC3CN(C(=O)c3ccncc3)C4)cc2)c1,.,.,?,?,12µM*,15µM*,-4%,14µM*
COc1ccc(S(=O)(=O)NC[C@H]2COCc3nc4c(C)cccc4n32)cc1,25µM*,i,?,?,18µM*,22µM*,0%[86.2 µM],14µM*
C[S+](=O)([O-])CCn1ncc2cc(OCC3CCN(C(=O)OC4CCCC4)CC3)ccc21,10µM*,i,?,?,11µM*,11µM*,-18%,9.7µM*
COCC(=O)N1CCC(Oc2nccnc2N(C)C)C1 (stereo unspecified),-4%,i,-22%,-6%,.,.,.,.
CCN1c2cc(C(=O)Nc3cc(C)cc(C)c3)ccc2C(=O)N2CCCC21 (stereo unspecified),1%,i,?,?,.,.,.,.
OC(CCc1ccccc1)C1CCN(Cc2nc(-c3ccccn3)no2)CC1 (stereo unspecified),-5%,i,-29%,-14%,.,.,.,.
COc1ccc(CN2C(=O)[C@@H]3C[C@@H](CN3C3CCC3)Oc3ccccc32)cc1,?,i,32µM*,?,-27%[86.2 µM],?,-19%[86.2 µM],0%[86.2 µM]
CC#CCn1cc2c3c(cccc31)[C@H](CC(C)C)N[C@H](C(=O)N1CCC(O)CC1)C2,-4%[70.6 µM],i,?,?,.,.,.,.
O=Cc1ccccc1-c1cccc(O)c1,.,.,?,?,?,50µM*,?,?
CN(Cc1cc(C[C@@H]2C[C@H](NC(=O)COc3ccccc3)C2(C)C)no1)c1ccccc1,?,i,?,?,.,.,.,.
O=C(CN1CCOc2c(O)cc(-c3csc4ccccc34)cc2C1)N1CCOCC1,-3%,i,?,?,.,.,.,.
CCc1ccc(C(=O)N2CCC(Cc3nc(-c4cccc(OC)c4)no3)CC2)cc1,4µM*,i,40µM*,22µM*,9.7µM*,14µM*,2%,12µM*
O=S(=O)(c1ccc(Cl)cc1)c1nnn2c1nc(N1CCCCC1)c1ccccc12,.,.,-26%,i,.,.,.,.
Cc1ccc(-c2noc([C@@H]3Cc4nc[nH]c4CN3C(=O)NC3CCCCC3)n2)cc1,-22%[70.6 µM],i,?,2%[172 µM],.,.,.,.
Cc1ccccc1NC(=O)N1CCC(CCNC(=O)c2cc(F)ccc2F)CC1,-2%,i,-22%,-9%,.,.,.,.
COCCOC1CCOC2(CCN(C(=O)COc3ccc(F)cc3)CC2)C1 (stereo unspecified),2%,i,-11%,-20%,.,.,.,.
COCC(=O)Nc1nc2c(s1)C[C@@H]1[C@](C)(CO)[C@H](O)CC[C@@]1(C)[C@@H]2CC(=O)N1CCC(C)CC1,0%,i,-6%,i,.,.,.,.
Cc1nn2c(c1-c1cccnc1N1CCOCC1)N(CCc1ccccc1)CCC2,4µM*,i,?,25µM*,35µM*,31µM*,-6%[86.2 µM],?
COc1ccc(C(=O)N2CCCN(c3cc(-c4ccc(F)cc4)[nH]n3)CC2)c(C)c1,5.6µM*,i,?,?,11µM*,12µM*,0%,6.9µM*
COc1ccccc1CC(=O)N1CCN(C(=O)c2nnn3c2COC(c2ccc(Cl)cc2)C3)CC1 (stereo unspecified),10µM*,i,?,?,12µM*,15µM*,1%,11µM*
O=C(NCc1ccccc1)c1nc2c(o1)CCN(Cc1ccc(F)cc1)CC2,?,i,?,?,35µM*,35µM*,0%[86.2 µM],35µM*
O=C(Cc1ccc(OC(F)(F)F)cc1)N1CCC(c2n[nH]c(=O)n2-c2ccccc2)CC1,3%,i,?,4%,.,.,.,.
CC(C)c1cc(C(=O)NC2CCN(c3ncccc3C#N)CC2)n(C)n1,7.1µM*,i,?,?,8.6µM*,12µM*,1%,7.7µM*
COCCNC(=O)C1CCCN(c2ccnc3ccnn23)C1 (stereo unspecified),.,.,-24%,-4%,.,.,.,.
Cc1ccsc1C(=O)N1CCC(N2C(=O)C(OCC3CC3)C23CCCCC3)CC1 (stereo unspecified),4%,i,-27%,?,.,.,.,.
SMILES,hNpr1 antagonist,Luciferase inh,3T3 cytotox,HEK293 tox,Npr1 antag conf,Npr2 selectivity,FLuc inh counter,GloSensor ctrl
Cc1nn2c(c1-c1ccccc1-c1ccccc1)N(Cc1cccc(O)c1)CCC2,2.2µM*,i,?,?,3.1µM*,5µM*,-1%[86.2 µM],3.5µM*
CNCc1ccc(F)cc1,.,.,5%[230 µM],i,.,.,.,.
COc1ccc(-c2cc(N3CCCN(C(=O)c4ccccc4)CC3)n[nH]2)cc1,3%,i,-11%,?,.,.,.,.
CC(=O)Nc1ccc(C2(C(=O)N3CCC(N4CCCCC4)CC3)CCCCC2)cc1,3%,i,-10%,-23%,.,.,.,.
O=C(Nc1ccc(Cl)cc1)c1cc2n(n1)CC(c1ccc(Cl)cc1)OC2 (stereo unspecified),11µM*,i,?,?,24µM*,?,-2%,27µM*
O=C(CCc1nc2ccccc2s1)N1CCC(Cc2noc(C3CCOCC3)n2)C1 (stereo unspecified),-14%,i,-16%,?,.,.,.,.
COc1ccc(C(=O)N2CCN(c3cc(-c4ccc(Cl)cc4)[nH]n3)CC2)cc1F,11µM*,i,?,?,14µM*,19µM*,0%,11µM*
COCCC(=O)N1CCCC(Cc2nc(C3CCOCC3)no2)C1 (stereo unspecified),-18%,i,i,3%,-7%,1%,1%,2%
CC1CCN(CC2CCCN(S(=O)(=O)c3ccc(F)cc3)CC2)CC1 (stereo unspecified),2%,i,-28%,-28%,.,.,.,.
O=C1COc2ccc(NCc3cccs3)nc2CN1CCOc1ccccc1,14µM*,i,?,89µM*,20µM*,22µM*,6%[86.2 µM],18µM*
COc1ccc(NC(=O)Cn2c(N3CCc4ccccc4C3)nc(C)cc2=O)cc1OC,-19%,i,?,?,.,.,.,.
